Measurements reported in the supplement of paper PMC11219838.
Unmarked numbers belong to inactive results.

System: Caenorhabditis elegans L1 (N2)
Test: survival and reproduction score of C. elegans L1 (0: 0-10 living worms, 1: 11-20, 2: 21-50, 3: >50, 4: overgrown) (score 0-4); higher = more worms, less nematicidal, active = 1 or less; extreme values may be limits of the assay
Settings: 60 µM; 6 days; temperature: 20 °C
In short: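 In liquid NGM with E. coli HB101, approximately 20 synchronized C. elegans N2 L1s per 96-well well were exposed to compound at 60 µM final (0.6% v/v DMSO) for 6 days at 20 °C with shaking at 200 rpm in sealed plates. Survival and reproduction were judged under a dissection microscope as an ordinal rating of living worms per well. Ratings went from 0 (0–10 worms) to 4 (overgrown, starved) and were averaged over two biological replicates.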

Compound | survival and reproduction score
CCOc1nc(-c2ccccc2)ccc1-c1noc(-c2ccccc2F)n1 | 4
COc1ccc(-c2noc(COc3ccc(C)c(C)c3)n2)cc1 | 4
Cc1cc(NC(=O)CSc2nnc(-c3ccccc3Cl)o2)no1 | 4
O=C(Nc1ccccc1-c1nc(-c2ccncc2)no1)c1ccccc1Cl | 4
Cc1cccc(-c2nnc(SCC(=O)Nc3ccc(Br)c(C)c3C)o2)c1 | 4
Brc1ccc(OCc2nc(-c3cccnc3)no2)cc1 | 4
COc1ccc(Cl)cc1-c1noc(-c2ccccc2C)n1 | 4
Cc1nc(CSc2nnc(-c3ccc(Cl)cc3)o2)cs1 | 4
Cc1ccc(-c2nc(-c3cccnc3)no2)c(C)c1 | 0 (active)
CC(=O)c1c(C)cc(C)c(CSc2nnc(-c3ccco3)o2)c1C | 4
O=C(CSc1nnc(-c2ccccc2)o1)Nc1ccccc1C(F)(F)F | 4
COc1cccc(-c2nc(-c3ccc(Br)cc3)no2)c1 | 0 (active)
Cn1c(SCc2nc(-c3ccccc3)no2)nnc1-c1ccco1 | 0 (active)
Cc1cccc(-c2nnc(SCC(=O)NCCc3ccccc3)o2)c1 | 4
Cc1cccc(-c2noc(-c3ccc4c(c3)OCO4)n2)c1 | 4
Fc1ccc(-c2nc(-c3ccc(Cl)cc3)no2)cc1 | 4
O=C(CSc1nnc(-c2ccco2)o1)c1ccc(Br)cc1 | 4
Clc1ccc(-c2noc(-c3ccncc3)n2)cc1 | 3.5
COc1ccccc1OCc1nc(-c2ccc(Br)cc2)no1 | 4

Compound | survival and reproduction score
Cc1ccc(SCc2nc(-c3cccc(C)c3)no2)cc1 | 4
COc1ccc(-c2noc(CSc3nc(C)cc(C)n3)n2)cc1 | 4
CN(C)C(=O)c1ccccc1-c1nc(-c2ccccc2Cl)no1 | 4
COc1ccc(-c2noc(-c3ccc(Cl)cc3Cl)n2)cc1 | 4
COc1ccc(-c2nnc(SCC(=O)N3CC(C)CC(C)C3)o2)cc1 (stereo not drawn) | 4
O=C(CSc1nnc(-c2ccc(Br)cc2)o1)NC1CCCCC1 | 4
Cc1ccc(-c2nnc(SCc3ccccc3C#N)o2)cc1 | 4
COc1ccc(CSc2nnc(-c3ccc(Cl)cc3Cl)o2)cc1 | 0 (active)
Clc1ccc(CSc2nnc(-c3ccc(Cl)cc3)o2)cc1 | 4
Brc1ccc(CSc2nnc(-c3cccnc3)o2)cc1 | 4
O=C(CSc1nnc(-c2ccco2)o1)Nc1ccc(F)cc1 | 3.5
CN(C)C(=O)c1ccccc1-c1nc(-c2ccc(Cl)cc2)no1 | 4
Cc1ccc(OCc2nc(-c3cccnc3)no2)c(Br)c1 | 4
Cc1cccc(OCc2nc(-c3ccccc3)no2)c1 | 1.5
Cc1ccc(OCc2nc(-c3ccc(F)cc3)no2)cc1C | 4
Cc1ccc(-c2nnc(SCC(=O)Nc3nccs3)o2)cc1 | 4
Cn1cc(C(=O)CSc2nnc(-c3ccccc3)o2)c2ccccc21 | 0 (active)
Brc1ccc(-c2nc(-c3cccnc3)no2)cc1 | 0 (active)
Brc1cccc(-c2nnc(SCc3ccccc3)o2)c1 | 4
